The entries come from a sample that favours hits as a whole.
Dicer processing: inhibitors of human Dicer processing of pre-microRNA | Q9UPY3 | cat-ELCCA pre-miR-21 Dicer processing, chemiluminescence; active compounds read high | z-score at 25 µM | actives 6% (n = 47,000) | AID 1347074; in the data active = z-score above about 3, passing the limit was not always enough;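 note: plate controls were vehicle for no effect and no enzyme for full effect; higher signal means more uncleaved substrate so more Dicer inhibition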
* = called active by the depositor.

`O=c1c2ccccc2cnn1-c1ccccc1` gave Dicer processing 0.92.
Screening COc1ccc2[nH]c(C(=O)Nc3cc(C)nc(C)n3)cc2c1 returned Dicer processing -1.6.
N#C/C(=C\Nc1ccc(Cl)cn1)S(=O)(=O)c1ccccc1 was read as Dicer processing 3.2*.
Screening CCOC(=O)c1cnc(Nc2cccc(Cl)c2)nc1C(F)(F)F returned Dicer processing 1.
CC(C)c1ccc(Nc2c(Nc3ccc(C(C)C)cc3)c(=O)c2=O)cc1 was read as Dicer processing -0.03.
Screening N#Cc1c(SCC(=O)c2ccccc2)nc2c(c1/C=C\c1ccccc1)CCC2 returned Dicer processing -0.84.
Screening CCOC(=O)c1cc(Sc2ccc(C)cc2)cc(C(=O)OCC)n1 returned Dicer processing -0.69.
Screening CN1C(=O)CC(NCc2ccc(S(N)(=O)=O)cc2)C1=O (stereo not given) returned Dicer processing 3.2*.
Screening O=C(Nc1cccc2cccnc12)c1ccco1 returned Dicer processing -2.8.
CCOC(=O)c1c(C)n(-c2ccc(N(C)C)cc2)c2ccc(O)cc12 was read as Dicer processing 6.6*.
`COC(=O)/C(C#N)=C/c1ccc(OC)c(Br)c1` gave Dicer processing -0.69.
For CCN(CC)c1c([N+](=O)[O-])c(=O)sc2ccccc12 the results were Dicer processing -1.2.
Screening CCCSc1ccc2c3c(cccc13)C(=O)N(CCc1ccc(OC)c(OC)c1)C2=O returned Dicer processing -0.85.
For CC(=O)Nc1nc(C)c(-c2csc(Nc3ccc(O)cc3)n2)s1 the results were Dicer processing -2.7.
CC(C)C(=O)N1c2ccccc2NC2=C(C(=O)CC(C)(C)C2)C1c1cccc(F)c1 (stereo not given) was read as Dicer processing -0.74.
Screening O=C(NCc1ccc(S(=O)(=O)Nc2ccc(N3CCCCC3)cc2)s1)c1ccc(Cl)cc1 returned Dicer processing 7.2.
`Cc1cc(OC(CN(C)C)CN(C)C)nc2ccccc12` gave Dicer processing 1.3.
For Nc1nc(-c2ccc(Cl)cc2)cs1 the results were Dicer processing -4.2.
`CCOc1ccc2[nH]c(C)c(CN3CCCC3)c(=O)c2c1` gave Dicer processing 0.61.
`CC1=C(C(=O)OCC2CCCO2)C(c2coc3ccc(Cl)cc3c2=O)C2=C(CC(C)(C)CC2=O)N1` (stereo not given) gave Dicer processing 3.2*.
Screening Fc1ccc(CN2CCN(C3CCCCC3)CC2)cc1 returned Dicer processing -0.45.
For N#Cc1c(F)ccc(NC(=O)Nc2ccccc2)c1F the results were Dicer processing 0.45.
Screening CCOC(=O)C1C2C=CC3(CN(Cc4ccc(C)cc4)C(=O)C13)O2 (stereo not given) returned Dicer processing 3.
`CCCCCCCC1CC/C(=C/c2ccc(C#N)cc2)C1=O` (stereo not given) gave Dicer processing -2.1.
CN1CCOc2ccc(S(=O)(=O)N3CCCC3c3ccc(F)cc3)cc21 (stereo not given) was read as Dicer processing -0.47.
Cc1cc(C)c2c(=O)[nH]c(SCC(=O)c3ccc(O)c(O)c3)nc2n1 was read as Dicer processing 3.7*.
For CC(C)(C)NCC(O)COc1ccccc1 (stereo not given) the results were Dicer processing 0.04.
`CC(C)(C)OC(=O)N1CCC(O)CC1` gave Dicer processing -1.1.
Cc1cc(F)ccc1S(=O)(=O)N(C(=O)c1ccncc1)c1ccc2oc(=O)sc2c1 was read as Dicer processing 6.5*.
`Cc1ccc(S(=O)(=O)Nc2ccc3c(c2)Cc2cc(Br)ccc2-3)cc1` gave Dicer processing 3.4*.
`Fc1ccc(-c2nc3c4c5c(sc4ncn3n2)CCCC5)cc1` gave Dicer processing 4*.
Screening Cc1ccc(N2C(=O)C3C(c4cccc(Cl)c4)OC4(C(=O)c5ccccc5C4=O)C3C2=O)cc1 (stereo not given) returned Dicer processing -0.61.
For Cc1ccc(S(=O)(=O)Oc2cc(C)ccc2C)cc1 the results were Dicer processing -0.61.
Cc1ccc2nc(CCCC(=O)O)[nH]c2c1 was read as Dicer processing 3.6*.
For CCCCn1c(NCc2ccco2)nc2ccccc21 the results were Dicer processing 0.34.
For COc1cccc(N2CCn3c2nc2c3c(=O)n(CC(=O)O)c(=O)n2C)c1 the results were Dicer processing 1.5.
For O=C(O)c1cccc2c1NC(c1ccc(Br)cc1)C1CC=CC21 (stereo not given) the results were Dicer processing -0.72.
For CNC(=S)NNC(=O)C(CCSC)NC(=O)c1ccc(C(F)(F)F)cc1 (stereo not given) the results were Dicer processing -0.5.
Cc1ccc2nc3c(nc2c1C)C(O)=C3O was read as Dicer processing 4.2*.
Screening Nc1ccc2oc(-c3cccc(Cl)c3)nc2c1 returned Dicer processing 2.3.
`Cc1ccc(C(=O)NNc2ncnc3scc(C)c23)cc1` gave Dicer processing 2.2.
`O=[N+]([O-])/C(=C\c1ccccc1)c1ccccc1` gave Dicer processing 0.16.
For N#Cc1c(-c2ccccc2)[nH]c(SCc2ccccc2)nc1=S the results were Dicer processing 0.36.
Screening Cc1cccc(C)c1NC(=O)C(C)N (stereo not given) returned Dicer processing 0.84.
For CC(C)CN(CC(C)C)CC(O)Cn1cnc2c1c(=O)n(C)c(=O)n2C (stereo not given) the results were Dicer processing -2.1.
Screening CCCCCOC(=O)CSc1nnc(-c2ccc(C)cc2)o1 returned Dicer processing 1.2.
For Cc1c(C#N)c(Sc2n[nH]c(=O)n2C2CCCCC2)nc2ccccc12 the results were Dicer processing -0.89.
Screening Cc1ccc(C2Nn3c(nnc3-c3ccccc3)SC2C(=O)N2CCCCC2C)cc1 (stereo not given) returned Dicer processing 3*.
O=C(O)C(Cc1ccccc1)NCc1ccccc1O (stereo not given) was read as Dicer processing -0.5.
`CCOC(CN(C(=O)c1ccc(C)cc1)c1ccc(F)cc1)OCC` gave Dicer processing 4.6*.
For Cc1ccc(C(=O)O)cc1-n1cccc1 the results were Dicer processing -0.63.
`O=C(Nc1c(Br)cc(Br)cc1C(=O)Nc1ccc(F)cc1)c1ccc([N+](=O)[O-])cc1` gave Dicer processing 0.06.
For CCCOc1ccc(C2N=C(N)Nc3nc4ccccc4n32)cc1 (stereo not given) the results were Dicer processing -0.68.
COC(=O)c1cc(O)c(C(=O)OC)s1 was read as Dicer processing -1.
`O=S(=O)(Nc1ccc2c(c1)OCCO2)c1cc(S(=O)(=O)c2ccccc2)cs1` gave Dicer processing 2.4.
For Cc1ccc2c(c1)C(O)(CC(=O)c1ccc3ccccc3c1)C(=O)N2 (stereo not given) the results were Dicer processing 0.61.
For COC(=O)CSc1nc(C)nc2c1oc1ccccc12 the results were Dicer processing -0.34.
For CCOC(=O)CCCN1C(=O)S/C(=C/c2ccc(OC)cc2)C1=S the results were Dicer processing -0.13.
C(=N\Nc1nnc2c(n1)[nH]c1ccccc12)/c1ccc2c(c1)OCO2 was read as Dicer processing -0.7.
O=S(=O)(Nc1ccc(Oc2ccc(NS(=O)(=O)c3cccs3)cc2)cc1)c1cccs1 was read as Dicer processing 3.6*.
`COc1ccc(OC)c(CN2CCN(Cc3ccc(OC)c(Br)c3)CC2)c1` gave Dicer processing -0.14.
Screening CC(C)CNC(=O)Cn1nc(C(F)(F)F)c2c1CCCC2 returned Dicer processing 1.1.
N#CC1=C(SCC(=O)Nc2ccc(Cl)cc2)NC(=O)CC1c1cccs1 (stereo not given) was read as Dicer processing -2.8.
NC(=O)CN1C(=O)/C(=C\c2ccc(OCc3ccccc3)cc2)N=C1c1ccccc1 was read as Dicer processing 1.8.
O=c1cc(CSc2ccc(Cl)cc2)nc2nc[nH]n12 was read as Dicer processing 4.4*.
